From PubChem
Compounds with a hit are over-represented: about 3.5% of the library has one in this group of screens.
DNMT1 inh: inhibitors of human DNMT1; P26358; DNMT1 molecular beacon, Hinp1I cleavage, fluorescence; inhibition (reported as % activation of signal), % at 10 µM; hit rate 0.83% among 360,000; in the data active means inhibition above about 50%
UHRF1 binding: human UHRF1 methylated DNA binding inhibitors; inhibition, % at 4.4 µM; UHRF1 binding to methylated oligo, TR-FRET; Q96T88; hit rate 0.75% among 370,000; in the data active means inhibition above about 21%;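 further: UHRF1 SRA domain binding a hemimethylated CpG hairpin DNA probe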
rCAG RNA binder: r(CAG) repeat RNA binding. inhibition, % at 3 µM. TO-PRO-1 dye displacement fluorescence. AID 651821. hit rate 1.3% among 370,000;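 active means inhibition above the plate cutoff, the mean of all test compounds on that plate plus 3 SD, cut at about 35% in these data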;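 further: higher means more dye released from RNA so lower well fluorescence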
MBD2 DNA inh: blocks human MBD2 binding to methylated DNA; Q9UBB5; TR-FRET, MBD2 binding to methylated oligonucleotide; inhibition, % at 4.4 µM; hit rate 0.31% among 370,000; AID 686964; in the data active means inhibition above about 13%
Target sequence (Q9UBB5 whole entry, looked up): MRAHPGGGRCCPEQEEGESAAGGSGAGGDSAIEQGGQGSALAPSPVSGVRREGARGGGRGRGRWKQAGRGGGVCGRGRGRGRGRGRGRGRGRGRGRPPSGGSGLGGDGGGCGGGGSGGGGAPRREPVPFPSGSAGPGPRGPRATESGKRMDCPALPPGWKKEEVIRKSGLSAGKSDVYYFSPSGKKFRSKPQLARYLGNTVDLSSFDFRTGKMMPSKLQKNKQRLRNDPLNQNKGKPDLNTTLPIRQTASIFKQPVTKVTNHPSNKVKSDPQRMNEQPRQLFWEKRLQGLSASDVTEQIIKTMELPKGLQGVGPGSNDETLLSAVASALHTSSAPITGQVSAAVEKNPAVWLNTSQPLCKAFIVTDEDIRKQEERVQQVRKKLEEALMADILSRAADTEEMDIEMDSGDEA
PG9 binder: small molecules binding HIV-1 gp120 antibody PG9; AID 624416; TR-FRET gp120-PG9 antibody binding; inhibition, % at 6.7 µM; hit rate 0.43% among 360,000; in the data active means inhibition above about 8.5%
LEDGF integ inh: blocks HIV-1 LEDGF/p75-dependent DNA integration; TR-FRET IN-LEDGF/p75 DNA integration, Eu/Cy5; inhibition, % at 3.7 µM; hit rate 0.64% among 370,000; AID 743269;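 active means inhibition above the screen-wide mean plus 3 SD, cut at about 13% in these data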;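 further: signal is the Cy5 over europium emission ratio at 671 and 618 nm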
IN multimer up: activates HIV-1 integrase multimerization in LEDGF counter-screen; shares compounds with LEDGF integ inh; TR-FRET HIV-1 integrase multimerization, biochemical; activation, % at 7.7 µM; hit rate 17% among 2,000; in the data active means activation above about 8.9%
TR-FRET interf: counter-screen for LEDGF/p75 integration inhibitors: TR-FRET optical interference | inhibition, % at 7.7 µM | TR-FRET optical interference counterscreen, HIV-1 IN multimerization | shares compounds with LEDGF integ inh | AID 1053135 | 2,000 tested, under 10 active;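 active means inhibition above the mean over all tested compounds plus 3 SD, which no compound reached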
LEDGF integ conf: LEDGF/p75-dependent HIV-1 integration inhibition, confirmation; shares compounds with LEDGF integ inh; TR-FRET LEDGF/p75-dependent HIV-1 integration, biochemical; inhibition, % at 3.7 µM; hit rate 36% among 2,000; in the data active means inhibition above about 14%
Each line names hits and unclear results; the compound was inactive in the other large screens (follow-up assays come after a bar, where shown).

Cc1ccc(CNC(=O)Cn2nnc(C(=O)Nc3cc(C)ccc3C)c2N)cc1	none
CN(CC(=O)Nc1cccc(C(F)(F)F)c1)C1=NS(=O)(=O)c2ccccc21	none
COc1ccc(NC(=O)C(C2CC2)n2c(=O)c(-c3ccccc3)nc3ccccc32)cc1 (configuration not stated)	none (no result: DNMT1 inh)
CC(OC(=O)c1cccs1)C(=O)NC1CCCCC1C (configuration not stated)	none
CC(C)(C)N1C(=O)c2ccccc2NC(=O)C1C(=O)NCCOc1ccccc1 (configuration not stated)	none (no result: DNMT1 inh)
NS(=O)(=O)c1cccc(NC(=O)c2cccc(-c3ccc(O)cc3)c2)c1	LEDGF integ inh 18 | IN multimer up inactive | TR-FRET interf inactive | LEDGF integ conf inactive
COCCn1c(N)c(S(=O)(=O)c2cccs2)c2nc3ccccc3nc21	LEDGF integ inh 14 | IN multimer up inactive | TR-FRET interf inactive | LEDGF integ conf inactive
C[C@H](CO)N1C[C@H](C)[C@@H](CN(C)C(=O)C2CCOCC2)Oc2ncc(Br)cc2C1=O	none
COC(=O)c1ccc(CCc2cc(O)c(Br)cc2O)cc1	none
CC(=O)Nc1ccc(-c2ccnc3c2CC(C(=O)NCCC(F)(F)F)O3)cc1 (configuration not stated)	none
O=C(NNC(=O)C1CCCCC1)c1ccc(Br)cc1	LEDGF integ inh 14.6 | IN multimer up inactive | TR-FRET interf inactive | LEDGF integ conf inactive
CC(=O)N(/N=C1\Sc2ccccc2C1=O)c1cccc(C)c1	DNMT1 inh 51, LEDGF integ inh 22 | IN multimer up inactive | TR-FRET interf inactive | LEDGF integ conf 51
CN(C)C(=S)NC(=S)Nc1ccc2ccccc2c1	LEDGF integ inh 16 | IN multimer up inactive | TR-FRET interf inactive | LEDGF integ conf 18
COc1ccc(C2C(C#N)=C(N)OC3=C2C(=O)CC(C)(C)C3)cc1Cn1nc(C)c([N+](=O)[O-])c1C (configuration not stated)	LEDGF integ inh 14 | IN multimer up inactive | TR-FRET interf inactive | LEDGF integ conf inactive
CC(C)(C)OC(=O)N1CCC(C(=O)N[C@@H](Cc2ccccc2)C(=O)O)(c2ccccc2)CC1	LEDGF integ inh 18 | IN multimer up inactive | TR-FRET interf inactive | LEDGF integ conf 15
COC(=O)C1=C(N)N(c2ccccc2C(F)(F)F)C2=C(C(=O)CCC2)C1c1ccc2c(c1)OCO2 (configuration not stated)	LEDGF integ inh 33 | IN multimer up inactive | TR-FRET interf inactive | LEDGF integ conf inactive
CC(=O)N1CCC(N2CCN(c3ccccc3F)CC2)CC1	LEDGF integ inh 40 | IN multimer up inactive | TR-FRET interf inactive | LEDGF integ conf inactive
CC(=O)C1=C(O)C(=O)N(CCc2c[nH]c3ccccc23)C1c1ccco1 (configuration not stated)	LEDGF integ inh 15.0 | IN multimer up inactive | TR-FRET interf inactive | LEDGF integ conf inactive
CCC[C@H]1[C@@H](NCc2cccs2)CC[C@@]23CCCN2C(=O)CCC[C@@H]13	none (no result: DNMT1 inh, rCAG RNA binder, PG9 binder)
O=C1C=C(Nc2cccnc2)c2ccccc2C1=O	LEDGF integ inh 29 | IN multimer up inactive | TR-FRET interf inactive | LEDGF integ conf 55
Oc1ccc(NCc2ccccc2OCc2ccccc2)cc1	LEDGF integ inh 14 | IN multimer up 15 | TR-FRET interf inactive | LEDGF integ conf 24
O=C(NCc1cccs1)c1ccc2sc([C@@H]3O[C@H](CO)[C@H](O)[C@H](O)[C@H]3O)nc2c1	LEDGF integ inh 33 | IN multimer up inactive | TR-FRET interf inactive | LEDGF integ conf inactive
CCCCOCCCNC(=O)C[C@H]1C[C@@]2(C(=O)OC)C(=C[C@H](C3CCCC3)O[C@@H]2C)N(Cc2ccc(Cl)cc2Cl)C1=O	none (no result: DNMT1 inh, PG9 binder)
COc1ccc(-n2cnc(=S)[nH]c2=S)cc1	none
Cc1ccc(-n2cc(CN(C)Cc3nccn3C)c(-c3ccc(F)cc3)n2)cc1	none
Cc1ccc(CN2C(=O)CCC2C(=O)NCc2ccc(F)cc2)cc1 (configuration not stated)	none
Clc1ccccc1-c1ccc(CN2CCN(c3ccccc3)CC2)o1	LEDGF integ inh 31 | IN multimer up inactive | TR-FRET interf inactive | LEDGF integ conf inactive
COc1cc(N)c2ncccc2c1SC	LEDGF integ inh 16.3 | IN multimer up inactive | TR-FRET interf inactive | LEDGF integ conf 14.3
COc1ccc(NC(=S)N2CCC(NC(=O)c3ccc(OC)cc3)CC2)cc1	LEDGF integ inh 26.6 | IN multimer up inactive | TR-FRET interf inactive | LEDGF integ conf inactive
CC(CCN1CCC(n2nccc2NC(=O)c2ccccc2Cl)CC1)c1ccccc1 (configuration not stated)	none
C=CCn1c(C)cc(-c2csc(NC(=O)C3=COCCO3)n2)c1C	LEDGF integ inh 51 | IN multimer up inactive | TR-FRET interf inactive | LEDGF integ conf inactive
O=C(Nc1ccc(-c2csc(Nc3ccccc3)n2)cc1)c1cccc(C(F)(F)F)c1	none
C[C@@H]1COc2cc(F)ccc2S(=O)(=O)N1C	none (no result: DNMT1 inh, PG9 binder)
CCC(=Nc1ccc(N)cc1)C1=C(O)C(C(=O)OC)C(C)(C)CC1=O (configuration not stated)	UHRF1 binding 21, LEDGF integ inh 32 | IN multimer up 20 | TR-FRET interf inactive | LEDGF integ conf inactive
COC(=O)c1ccc2nc(-c3ccc(C)cc3)c(Cc3ccccc3)n2c1	LEDGF integ inh 13.6 (no result: DNMT1 inh) | IN multimer up inactive | TR-FRET interf inactive | LEDGF integ conf inactive
COCCCN1C(=O)[C@H](CC(=O)NCc2cccc3ccccc23)[C@]2(C(=O)OC)CCCCC=C12	none (no result: DNMT1 inh, PG9 binder)
CC1SC(=S)N(c2ccc(N(C)C)cc2)C1=O (configuration not stated)	LEDGF integ inh 20 | IN multimer up inactive | TR-FRET interf inactive | LEDGF integ conf inactive
CC(=O)NC(=Cc1ccccc1)C(=O)N1CCCC1C(=O)O (configuration not stated)	none
CCOc1cc(/C=C2\C(=N)N3N=C(N4CCCCC4)SC3=NC2=O)ccc1OC(=O)c1ccco1	none
